# Assay results: PubChem BioAssay
# Test system: Noggin (protein binding on small-molecule microarray)
# Assay: small molecules binding Noggin protein – biochemical, 635/667 nm fluorescence, primary screen (AID 1095);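 further: score merges 667 nm feature fluorescence with signal to noise over triplicate slides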
# Conditions: 635 nm fluorescence, higher = more signal
row,Structure (SMILES),composite z-score
1,CCN(CC)c1ccc(N2CC=CC34O[C@@H]5/C=C\CCC(C)OC(=O)C5[C@H]3C(=O)N(C(C)CO)[C@@H]4C2=O)cc1 (some centres not stated),0.07
2,Cc1ccc(C(C)CC(O)C2C=CC3C(=O)N(c4ccccc4)C(=O)C3N2Nc2ccc(C#N)cc2)o1 (configuration not stated),0.383
3,Cc1ccc(F)cc1S(=O)(=O)N[C@@H]1CCN(Cc2cccc3[nH]ccc23)C1,0.586
4,O=C1C2C=CC(C(O)c3ccco3)N(Nc3ccccc3)C2C(=O)N1c1ccccc1 (configuration not stated),-0.569
5,CCOC(=O)C1=CCC(c2ccco2)N(S(=O)(=O)c2ccc(C)cc2)C1 (configuration not stated),0.637
6,O=C(NCCN1CCOCC1)[C@@H]1c2ccccc2C(=O)N(Cc2ccccc2)[C@H]1c1ccc(CO)cc1,0.278
7,CCOC(=O)C1=C[C@@H](c2ccccc2)N(S(=O)(=O)c2ccc(C)cc2)[C@H]1c1ccccc1,0.0762
8,COCCOC(=O)N1C(=O)[C@@]2(c3cc(C#Cc4ccc(OC)cc4)ccc31)[C@H](c1ccc(OCCO)cc1)N1[C@H](c3ccccc3)[C@H](c3ccccc3)OC(=O)[C@H]1[C@@H]2C(=O)Nc1nc2ccccc2s1,0.55
9,[N-]=[N+]=Nc1ccccc1C[C@]1(C(=O)O)N=C(c2ccc(OCCCO)cc2)O[C@H]1c1ccccc1N=[N+]=[N-],-0.359
10,CC=CC(O)C1C=CC2C(=O)NC(=O)C2N1Nc1ccccn1 (configuration not stated),0.26
11,CCOC(=O)C1=C[C@@H](C(C)(C)C)N(S(=O)(=O)c2ccc(C)cc2)[C@H]1c1ccccc1,0.576
12,COC(=O)[C@@]1(Cc2ccc(F)cc2)[C@H]2c3cc(C(=O)N4CCCC4)n(CC4CC4)c3C[C@H]2CN1C(=O)c1ccccc1,0.577
